# Tests used:
# Assay in all cases: DAPPL (digital affinity profiling via proximity ligation, sequencing); 10 mM Tris-HCl pH 7.5, 50 mM NaCl, 1 mM DTT, 4% glycerol, room temperature, 30 min; GST-TFs on glutathione beads, 16-mer random dsDNA library, 0.1% formaldehyde crosslink after washing; high values mean tight binding
# Conditions in all cases: protein: recombinant; tags: N-terminal GST; dsDNA, one strand shown
# FLI1 = molecular target: T1, FLI1 (Homo sapiens, UniProt Q01543 1-452)
# T1 sequence: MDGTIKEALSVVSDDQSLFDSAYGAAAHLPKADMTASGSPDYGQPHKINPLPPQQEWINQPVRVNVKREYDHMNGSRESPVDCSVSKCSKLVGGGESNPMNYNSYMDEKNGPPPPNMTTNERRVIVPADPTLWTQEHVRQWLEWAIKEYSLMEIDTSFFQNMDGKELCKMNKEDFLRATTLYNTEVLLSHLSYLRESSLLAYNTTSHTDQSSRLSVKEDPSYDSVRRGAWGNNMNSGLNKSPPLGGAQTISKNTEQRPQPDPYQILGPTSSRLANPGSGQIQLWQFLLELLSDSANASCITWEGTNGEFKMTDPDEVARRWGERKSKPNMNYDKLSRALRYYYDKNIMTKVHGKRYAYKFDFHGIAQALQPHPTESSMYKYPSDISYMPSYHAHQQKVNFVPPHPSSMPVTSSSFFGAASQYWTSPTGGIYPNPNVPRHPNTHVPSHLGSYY
# Outline: (§1)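 After expression in yeast as GST fusions, human transcription factors were bound to glutathione beads, DNA-barcoded and mixed with a tag-only sample. The pools were incubated with 200 nmole of a 16-mer random double-stranded DNA library in Tris/NaCl/DTT/glycerol buffer (30 min, room temperature), washed and crosslinked with 0.1% formaldehyde. Proximity ligation with BsaI/T4 ligase ran for 1 h at 37 °C, before PCR amplification and sequencing on an Illumina NextSeq500. Binding signal is a hexamer's read frequency for a factor divided by its frequency for the tag-only sample.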
# ELK1 = molecular target: T2, ELK1 (Homo sapiens, UniProt P19419 1-428)
# T2 sequence: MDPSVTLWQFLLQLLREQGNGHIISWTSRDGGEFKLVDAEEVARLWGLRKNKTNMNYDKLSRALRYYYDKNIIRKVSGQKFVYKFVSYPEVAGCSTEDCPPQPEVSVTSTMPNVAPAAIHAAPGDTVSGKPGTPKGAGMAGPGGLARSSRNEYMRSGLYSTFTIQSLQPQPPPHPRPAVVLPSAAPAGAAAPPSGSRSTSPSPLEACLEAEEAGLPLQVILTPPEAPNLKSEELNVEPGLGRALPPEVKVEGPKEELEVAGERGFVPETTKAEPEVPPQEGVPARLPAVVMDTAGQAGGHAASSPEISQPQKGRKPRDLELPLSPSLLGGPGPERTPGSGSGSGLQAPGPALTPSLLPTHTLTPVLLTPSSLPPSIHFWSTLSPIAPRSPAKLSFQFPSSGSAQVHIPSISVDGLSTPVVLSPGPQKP
# Outline: as §1
# GABPA = molecular target: T3, GABPA (Homo sapiens, UniProt Q06546 1-454)
# T3 sequence: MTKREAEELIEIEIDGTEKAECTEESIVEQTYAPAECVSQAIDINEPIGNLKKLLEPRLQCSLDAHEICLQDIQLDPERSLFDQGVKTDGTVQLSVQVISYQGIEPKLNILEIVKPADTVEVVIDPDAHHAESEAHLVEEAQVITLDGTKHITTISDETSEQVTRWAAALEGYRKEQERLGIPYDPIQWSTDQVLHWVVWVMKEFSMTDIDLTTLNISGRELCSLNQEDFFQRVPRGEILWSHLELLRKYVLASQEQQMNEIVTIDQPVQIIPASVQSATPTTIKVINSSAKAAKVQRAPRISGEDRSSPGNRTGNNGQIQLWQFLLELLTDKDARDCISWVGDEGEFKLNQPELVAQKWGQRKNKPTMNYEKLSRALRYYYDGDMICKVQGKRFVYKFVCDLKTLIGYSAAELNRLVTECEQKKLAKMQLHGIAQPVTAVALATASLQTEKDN
# Outline: as §1
# ERG = molecular target: T4, ERG (Homo sapiens, UniProt P11308 1-479)
# T4 sequence: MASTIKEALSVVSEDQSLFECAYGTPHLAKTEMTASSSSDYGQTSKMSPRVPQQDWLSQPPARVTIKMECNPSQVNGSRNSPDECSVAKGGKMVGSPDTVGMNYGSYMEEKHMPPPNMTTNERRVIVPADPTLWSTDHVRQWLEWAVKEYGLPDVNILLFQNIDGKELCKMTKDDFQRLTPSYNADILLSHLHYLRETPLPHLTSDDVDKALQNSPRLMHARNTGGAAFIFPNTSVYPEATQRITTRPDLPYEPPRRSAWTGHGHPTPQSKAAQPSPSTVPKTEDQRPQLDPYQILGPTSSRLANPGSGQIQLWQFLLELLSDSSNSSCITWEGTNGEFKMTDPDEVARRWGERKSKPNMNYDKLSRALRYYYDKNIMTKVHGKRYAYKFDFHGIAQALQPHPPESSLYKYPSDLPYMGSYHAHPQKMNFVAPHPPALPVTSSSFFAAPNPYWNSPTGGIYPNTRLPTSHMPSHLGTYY
# Outline: as §1
# ELF1 = ELF1 (Homo sapiens, UniProt P32519 1-619)
# Outline: as §1
# EHF = molecular target: T5, EHF (Homo sapiens, UniProt Q9NZC4 1-300)
# T5 sequence: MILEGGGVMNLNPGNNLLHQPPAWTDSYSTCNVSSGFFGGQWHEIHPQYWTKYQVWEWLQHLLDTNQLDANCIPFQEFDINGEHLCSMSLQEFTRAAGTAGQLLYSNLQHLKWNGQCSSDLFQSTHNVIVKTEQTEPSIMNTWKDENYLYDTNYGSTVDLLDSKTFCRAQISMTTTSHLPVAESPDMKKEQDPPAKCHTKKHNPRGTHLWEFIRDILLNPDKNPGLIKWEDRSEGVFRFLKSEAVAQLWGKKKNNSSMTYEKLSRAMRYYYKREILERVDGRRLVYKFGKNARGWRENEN
# Outline: as §1
# SPI1 = SPI1 (Homo sapiens, UniProt P17947 1-270)
# Outline: as §1
# SPIB = SPIB (Homo sapiens, UniProt Q01892 1-262)
# Outline: as §1
# FEV = molecular target: T6, FEV (Homo sapiens, UniProt Q99581 1-238)
# T6 sequence: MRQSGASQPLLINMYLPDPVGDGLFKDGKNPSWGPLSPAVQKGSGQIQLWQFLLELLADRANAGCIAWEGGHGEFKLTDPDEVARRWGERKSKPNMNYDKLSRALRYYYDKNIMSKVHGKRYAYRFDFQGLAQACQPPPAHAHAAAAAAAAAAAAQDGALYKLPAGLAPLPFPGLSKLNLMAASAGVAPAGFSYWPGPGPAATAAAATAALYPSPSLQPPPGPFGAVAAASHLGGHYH
# Outline: as §1
# ETV5 = ETV5 (Homo sapiens, UniProt P41161 1-510)
# Outline: as §1
# SPIC = molecular target: T7, SPIC (Homo sapiens, UniProt Q8N5J4 1-248)
# T7 sequence: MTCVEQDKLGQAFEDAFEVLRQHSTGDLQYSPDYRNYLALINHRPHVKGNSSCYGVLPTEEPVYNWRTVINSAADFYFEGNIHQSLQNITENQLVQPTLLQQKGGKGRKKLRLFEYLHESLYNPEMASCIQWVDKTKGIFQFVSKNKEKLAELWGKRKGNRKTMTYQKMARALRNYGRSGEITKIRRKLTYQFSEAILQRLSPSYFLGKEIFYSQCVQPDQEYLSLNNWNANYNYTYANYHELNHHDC
# Outline: as §1
# ELF4 = ELF4 (Homo sapiens, UniProt Q99607 1-663)
# Outline: as §1
# ELK4 = molecular target: T8, ELK4 (Homo sapiens, UniProt P28324-2 1-405)
# T8 sequence: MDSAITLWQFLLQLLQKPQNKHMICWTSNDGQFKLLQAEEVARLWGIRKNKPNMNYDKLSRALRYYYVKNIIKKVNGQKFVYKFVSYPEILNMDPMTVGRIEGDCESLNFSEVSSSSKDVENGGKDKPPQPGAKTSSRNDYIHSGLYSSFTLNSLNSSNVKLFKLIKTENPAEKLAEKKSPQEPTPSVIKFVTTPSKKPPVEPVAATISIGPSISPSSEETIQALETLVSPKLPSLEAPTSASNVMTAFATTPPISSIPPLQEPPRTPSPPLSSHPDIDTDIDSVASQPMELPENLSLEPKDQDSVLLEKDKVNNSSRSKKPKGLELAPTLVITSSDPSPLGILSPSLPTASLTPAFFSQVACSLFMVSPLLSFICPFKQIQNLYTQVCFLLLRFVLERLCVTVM
# Outline: as §1
# ETV2 = molecular target: T9, ETV2 (Homo sapiens, UniProt O00321 1-342)
# T9 sequence: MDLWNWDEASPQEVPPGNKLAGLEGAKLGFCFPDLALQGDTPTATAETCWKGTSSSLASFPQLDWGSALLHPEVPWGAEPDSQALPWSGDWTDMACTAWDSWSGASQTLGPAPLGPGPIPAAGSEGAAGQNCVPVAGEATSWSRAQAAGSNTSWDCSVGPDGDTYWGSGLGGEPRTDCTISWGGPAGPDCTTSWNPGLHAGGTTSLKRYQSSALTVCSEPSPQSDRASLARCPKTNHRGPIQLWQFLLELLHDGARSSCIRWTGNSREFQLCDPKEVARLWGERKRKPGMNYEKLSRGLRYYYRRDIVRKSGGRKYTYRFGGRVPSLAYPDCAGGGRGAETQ
# Outline: as §1
# ELF3 = molecular target: T10, ELF3 (Homo sapiens, UniProt P78545 1-371)
# T10 sequence: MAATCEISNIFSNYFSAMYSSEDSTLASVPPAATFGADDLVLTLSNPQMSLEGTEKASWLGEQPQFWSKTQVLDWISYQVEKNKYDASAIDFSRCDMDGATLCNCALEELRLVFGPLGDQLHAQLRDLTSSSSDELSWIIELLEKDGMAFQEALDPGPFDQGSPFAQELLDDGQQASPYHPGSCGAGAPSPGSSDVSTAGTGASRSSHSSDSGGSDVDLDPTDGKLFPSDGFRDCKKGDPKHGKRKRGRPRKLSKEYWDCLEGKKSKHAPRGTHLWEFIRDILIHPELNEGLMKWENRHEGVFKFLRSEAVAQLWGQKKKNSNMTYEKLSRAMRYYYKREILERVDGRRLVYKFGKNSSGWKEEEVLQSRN
# Outline: as §1
# ETV1 = ETV1 (Homo sapiens, UniProt P50549 1-477)
# Outline: as §1
# ELK3 = molecular target: T11, ELK3 (Homo sapiens, UniProt P41970 1-407)
# T11 sequence: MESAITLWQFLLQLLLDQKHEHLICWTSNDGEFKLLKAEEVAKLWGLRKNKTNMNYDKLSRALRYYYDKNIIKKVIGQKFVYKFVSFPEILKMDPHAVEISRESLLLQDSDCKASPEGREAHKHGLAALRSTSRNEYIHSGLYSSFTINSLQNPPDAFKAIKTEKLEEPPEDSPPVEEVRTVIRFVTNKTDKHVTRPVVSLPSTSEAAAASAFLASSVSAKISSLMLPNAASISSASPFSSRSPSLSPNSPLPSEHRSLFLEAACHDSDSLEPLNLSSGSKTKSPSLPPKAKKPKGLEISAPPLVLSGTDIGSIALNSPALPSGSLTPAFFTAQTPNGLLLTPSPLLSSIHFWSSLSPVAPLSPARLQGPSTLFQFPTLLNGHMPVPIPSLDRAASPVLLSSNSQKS
# Outline: as §1
# ETV1, sequence (P50549 whole entry): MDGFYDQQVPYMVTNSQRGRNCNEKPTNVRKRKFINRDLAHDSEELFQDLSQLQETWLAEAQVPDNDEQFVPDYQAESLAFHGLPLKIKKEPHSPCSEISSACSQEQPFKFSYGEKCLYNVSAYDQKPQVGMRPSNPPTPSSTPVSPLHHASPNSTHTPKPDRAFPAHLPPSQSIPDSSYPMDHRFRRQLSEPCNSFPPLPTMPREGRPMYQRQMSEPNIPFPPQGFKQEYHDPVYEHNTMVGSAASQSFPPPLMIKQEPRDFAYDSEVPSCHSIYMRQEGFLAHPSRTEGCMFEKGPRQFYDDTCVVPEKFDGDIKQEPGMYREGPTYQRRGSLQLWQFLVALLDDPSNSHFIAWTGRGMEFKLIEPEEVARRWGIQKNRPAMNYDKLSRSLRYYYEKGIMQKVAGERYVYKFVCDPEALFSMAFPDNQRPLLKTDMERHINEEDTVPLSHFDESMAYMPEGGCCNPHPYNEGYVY
# ETV5, sequence (P41161 whole entry): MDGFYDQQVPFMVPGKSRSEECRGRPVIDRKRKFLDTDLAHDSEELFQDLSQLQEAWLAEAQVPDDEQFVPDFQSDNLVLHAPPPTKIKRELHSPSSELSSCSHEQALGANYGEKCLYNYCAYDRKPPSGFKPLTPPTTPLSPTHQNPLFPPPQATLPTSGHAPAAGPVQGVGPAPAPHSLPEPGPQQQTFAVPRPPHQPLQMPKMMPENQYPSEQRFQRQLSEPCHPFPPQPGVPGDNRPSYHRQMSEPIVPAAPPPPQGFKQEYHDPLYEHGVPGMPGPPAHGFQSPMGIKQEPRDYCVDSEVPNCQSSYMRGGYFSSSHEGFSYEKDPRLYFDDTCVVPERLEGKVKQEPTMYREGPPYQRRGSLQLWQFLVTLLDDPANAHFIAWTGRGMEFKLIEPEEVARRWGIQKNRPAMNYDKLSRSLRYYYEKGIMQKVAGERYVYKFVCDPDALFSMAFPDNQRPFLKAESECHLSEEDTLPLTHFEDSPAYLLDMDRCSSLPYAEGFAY
# ELF1, sequence (P32519 whole entry): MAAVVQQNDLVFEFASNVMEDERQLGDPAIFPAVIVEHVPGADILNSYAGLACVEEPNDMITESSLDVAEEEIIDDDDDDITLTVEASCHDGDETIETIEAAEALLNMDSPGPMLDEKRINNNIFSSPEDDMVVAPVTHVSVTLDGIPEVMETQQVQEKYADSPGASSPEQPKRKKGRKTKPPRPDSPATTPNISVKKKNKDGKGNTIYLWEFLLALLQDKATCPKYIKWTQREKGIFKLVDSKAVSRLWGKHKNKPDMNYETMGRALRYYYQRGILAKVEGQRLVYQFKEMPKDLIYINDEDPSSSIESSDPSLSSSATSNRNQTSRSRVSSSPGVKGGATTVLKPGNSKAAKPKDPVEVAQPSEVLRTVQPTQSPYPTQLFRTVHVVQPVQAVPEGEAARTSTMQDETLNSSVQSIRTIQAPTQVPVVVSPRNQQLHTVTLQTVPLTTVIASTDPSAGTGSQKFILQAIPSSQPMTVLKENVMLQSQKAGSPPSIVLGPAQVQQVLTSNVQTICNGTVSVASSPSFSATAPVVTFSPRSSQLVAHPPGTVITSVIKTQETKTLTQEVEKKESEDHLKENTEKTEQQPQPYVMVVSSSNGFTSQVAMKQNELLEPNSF
# ELF4, sequence (Q99607 whole entry): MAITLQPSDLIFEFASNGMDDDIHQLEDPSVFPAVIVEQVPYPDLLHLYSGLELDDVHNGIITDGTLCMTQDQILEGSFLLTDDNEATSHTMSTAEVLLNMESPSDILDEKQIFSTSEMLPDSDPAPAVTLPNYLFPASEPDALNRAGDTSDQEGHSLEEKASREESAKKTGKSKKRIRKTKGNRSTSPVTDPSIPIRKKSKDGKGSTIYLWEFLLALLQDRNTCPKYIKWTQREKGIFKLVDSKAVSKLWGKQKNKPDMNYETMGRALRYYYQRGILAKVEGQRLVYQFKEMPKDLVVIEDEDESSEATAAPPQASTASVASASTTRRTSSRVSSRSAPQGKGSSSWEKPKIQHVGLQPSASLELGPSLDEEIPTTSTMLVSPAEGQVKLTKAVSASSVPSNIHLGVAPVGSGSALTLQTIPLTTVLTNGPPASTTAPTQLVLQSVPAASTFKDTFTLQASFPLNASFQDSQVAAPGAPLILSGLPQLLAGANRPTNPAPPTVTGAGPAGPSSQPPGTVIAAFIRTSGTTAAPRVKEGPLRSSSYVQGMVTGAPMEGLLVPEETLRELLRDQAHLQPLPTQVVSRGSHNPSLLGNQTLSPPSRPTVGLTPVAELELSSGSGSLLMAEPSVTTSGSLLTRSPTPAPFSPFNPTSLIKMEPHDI
# SPIB, sequence (Q01892 whole entry): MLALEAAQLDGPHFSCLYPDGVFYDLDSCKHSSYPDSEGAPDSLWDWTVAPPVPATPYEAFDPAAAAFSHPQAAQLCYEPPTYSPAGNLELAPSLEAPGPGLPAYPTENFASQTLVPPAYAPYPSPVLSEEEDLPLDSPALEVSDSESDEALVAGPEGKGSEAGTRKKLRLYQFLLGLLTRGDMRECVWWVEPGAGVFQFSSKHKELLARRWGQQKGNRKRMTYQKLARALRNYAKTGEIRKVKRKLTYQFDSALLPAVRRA
Sequence,binding signal (FLI1),binding signal (ELK1),binding signal (GABPA),binding signal (ERG),binding signal (ELF1),binding signal (EHF),binding signal (SPI1),binding signal (SPIB),binding signal (FEV),binding signal (ETV5),binding signal (SPIC),binding signal (ELF4),binding signal (ELK4),binding signal (ETV2),binding signal (ELF3),binding signal (ETV1),binding signal (ELK3)
ACGCTG,"1.14 fold enrichment (6-mer frequency, TF over GST control)","1.19 fold enrichment (6-mer frequency, TF over GST control)","1.23 fold enrichment (6-mer frequency, TF over GST control)","1.18 fold enrichment (6-mer frequency, TF over GST control)","1.19 fold enrichment (6-mer frequency, TF over GST control)","1.23 fold enrichment (6-mer frequency, TF over GST control)","1.11 fold enrichment (6-mer frequency, TF over GST control)","1.05 fold enrichment (6-mer frequency, TF over GST control)","1.09 fold enrichment (6-mer frequency, TF over GST control)","1.08 fold enrichment (6-mer frequency, TF over GST control)","1.15 fold enrichment (6-mer frequency, TF over GST control)","1.17 fold enrichment (6-mer frequency, TF over GST control)","1.21 fold enrichment (6-mer frequency, TF over GST control)","1.05 fold enrichment (6-mer frequency, TF over GST control)","1.05 fold enrichment (6-mer frequency, TF over GST control)","1.12 fold enrichment (6-mer frequency, TF over GST control)",–
CAACAT,"1.18 fold enrichment (6-mer frequency, TF over GST control)","1.21 fold enrichment (6-mer frequency, TF over GST control)","1.22 fold enrichment (6-mer frequency, TF over GST control)","1.2 fold enrichment (6-mer frequency, TF over GST control)","1.2 fold enrichment (6-mer frequency, TF over GST control)","1.23 fold enrichment (6-mer frequency, TF over GST control)","1.06 fold enrichment (6-mer frequency, TF over GST control)","1.14 fold enrichment (6-mer frequency, TF over GST control)","1.21 fold enrichment (6-mer frequency, TF over GST control)","1.21 fold enrichment (6-mer frequency, TF over GST control)","1.05 fold enrichment (6-mer frequency, TF over GST control)","1.19 fold enrichment (6-mer frequency, TF over GST control)","1.23 fold enrichment (6-mer frequency, TF over GST control)","1.19 fold enrichment (6-mer frequency, TF over GST control)","1.2 fold enrichment (6-mer frequency, TF over GST control)","1.13 fold enrichment (6-mer frequency, TF over GST control)","1.14 fold enrichment (6-mer frequency, TF over GST control)"
